Compound activity (PubChem BioAssay)
TrxR1 substrate – substrates of rat thioredoxin reductase 1. Potency, µM (titrated, usually from 114 µM), without a hit: top-dose activity change, negative = substrate turnover. O89049. 0.01% of 390,000 active. purified TrxR1 substrate turnover, NADPH consumption readout; also: nearly all actives have a fitted effect of over 50% in size
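Rat TrxR1, dispensed at 90 nM, was prereduced with 400 uM NADPH (final) for 5 min at ~22 deg C, then incubated with compound 15 min before 400 uM selenite. A first-read NADPH fluorescence drop versus no-compound background flagged substrates.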
KAT2A inh – inhibitors of human GCN5L2 histone acetyltransferase | GCN5L2 HAT assay, ThioGlo1 CoA-SH fluorescence | Q92830 | 0.21% of 390,000 active | Potency, µM (top dose mostly 58.9 µM), for inactives: top-dose activity change, negative = inhibition, most hits filed as inhibitors | AID 504327
Target sequence (Q92830 whole entry, looked up): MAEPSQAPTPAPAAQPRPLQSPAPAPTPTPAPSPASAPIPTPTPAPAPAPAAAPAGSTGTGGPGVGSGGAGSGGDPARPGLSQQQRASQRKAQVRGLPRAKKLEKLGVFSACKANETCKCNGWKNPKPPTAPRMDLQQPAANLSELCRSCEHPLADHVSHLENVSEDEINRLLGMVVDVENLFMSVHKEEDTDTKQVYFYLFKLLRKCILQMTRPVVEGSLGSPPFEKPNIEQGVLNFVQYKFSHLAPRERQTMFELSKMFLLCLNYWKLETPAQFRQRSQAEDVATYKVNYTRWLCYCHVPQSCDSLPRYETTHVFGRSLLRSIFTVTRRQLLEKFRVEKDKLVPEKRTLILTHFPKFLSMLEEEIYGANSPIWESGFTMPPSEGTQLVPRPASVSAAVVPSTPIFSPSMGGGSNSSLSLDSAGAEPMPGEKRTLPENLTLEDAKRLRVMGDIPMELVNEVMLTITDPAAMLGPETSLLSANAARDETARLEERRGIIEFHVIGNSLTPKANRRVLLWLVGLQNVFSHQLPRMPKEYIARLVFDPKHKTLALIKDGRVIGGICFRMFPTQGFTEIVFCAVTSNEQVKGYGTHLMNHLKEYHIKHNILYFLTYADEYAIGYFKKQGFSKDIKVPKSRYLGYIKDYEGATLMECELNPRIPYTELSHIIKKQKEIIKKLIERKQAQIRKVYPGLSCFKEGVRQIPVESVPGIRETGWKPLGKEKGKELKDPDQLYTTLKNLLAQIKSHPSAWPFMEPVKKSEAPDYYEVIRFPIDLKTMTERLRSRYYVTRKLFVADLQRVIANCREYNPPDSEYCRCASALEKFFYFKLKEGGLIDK
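ThioGlo1-coupled HAT assay: 20nM GCN5L2, 70uM acetyl-CoA, 75uM H3(1-25) peptide, pH 7.5. Fluorescence read at 340/540nm at start and after 20 min at room temperature.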
TrxR1 inh – rat TrxR1 inhibition; recombinant rTrxR1, NADPH fluorescence consumption, selenite substrate; AID 588453; Potency, µM (highest dose often 114 µM), for inactives: top-dose activity change, negative = inhibition, most hits filed as inhibitors; 1% of 390,000 active; O89049; also: nearly all actives have a fitted effect of over 65% in size
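Rat TrxR1 (90 nM in the dispensed reagent) was pre-reduced with 400 uM NADPH for 5 min at room temperature, then incubated with compound for 15 min. After 400 uM selenite was added, NADPH fluorescence (Ex 340/Em 450 nm) was followed for 8 min.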
VDR inhibitor – blocks the human vitamin D receptor; P11473; VDR-SRC2-3 peptide fluorescence polarization, 2 h; Potency, µM, without a hit: max response, negative = inhibition, actives largely listed as inhibitors; 0.93% of 400,000 active
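VDR–SRC2-3 interaction, FP format. Cmpds 23 nl via pintool, brief spin, 2 h ambient incubation.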
* = called active by the depositor; ? = inconclusive; . = no result given; ! = not active in a repeat; [ ] = dose if it differs, or a comment. This is a sample that favours compounds with a hit; in the whole collection about 1.8% have one here. Calls follow the shape of the dose curve; as a rule, active = well fitted curve in the direction sought with a large enough effect; inconclusive = small, poorly fitted or top-dose-only effect, or another doubt; inactive = no such curve, though single readings can be large; an effect the other way counts as inactive or inconclusive. % is scaled to controls: 0 for no effect and ±100 for the full control effect; potency is read from the fitted curve at half-maximal effect.

SMILES | TrxR1 substrate | KAT2A inh | TrxR1 inh | VDR inhibitor
Cc1ccccc1NC(=O)CCN1C(=O)c2ccccc2Sc2ncccc21 | -1% | 1% | ? | -3%
O=C(CN1CCCN(S(=O)(=O)c2ccc(Br)cc2)CC1)Nc1cccc(C(F)(F)F)c1 | -7% | -7% | 50µM* | -8%
Cc1nnc(SCc2ccc(Cl)cc2)c2cc3occc3n12 | 6% | -4% | 25% | -8%
O=S(=O)(Cc1ccccc1)N=Nc1c(O)[nH]c2ccc(Br)cc12 | -7% | -19% | -4% | 79µM*
Cc1cccc(N(Cc2cc(=O)[nH]c3ccccc23)C(=O)CCl)c1 | 10% | 0% | 4µM* | -8%
Cc1ccccc1CN1[C@H]2CCCC[C@@H]2OCCS1(=O)=O | 4% | . | 18% | .
COC(=O)c1ccc(NC(=O)CSc2ccccn2)cc1 | -6% | -2% | -4% | 6%
CC[N+](C)(C)c1ccc(/C=C/c2ccc3ccccc3n2)cc1 | -6% | . | -10% | .
O=C(O)CCNS(=O)(=O)c1ccc2ccccc2c1 | -2% | 0% | 19% | 7%
CCOc1ccc(/C=C/C(=O)c2cccs2)cc1 | . | -24% | . | 22µM*
Clc1ccccc1CSc1nnc(-c2cccnc2)n1Cc1ccco1 | 1% | -9% | 25µM* | -23%
CCOC(=O)c1c(NC(=O)c2ccccc2N(C)S(=O)(=O)c2ccccc2)sc2c1CCCC2 | 51% | 32µM* | 39% | -2%
O=C(/C=C/c1ccc(O)cc1)c1ccc(O)cc1O | -4%[57.1 µM] | -16% | ? | 79µM*!
CCCCN(C)C(=O)Cc1c(OC)ccc2cc(Br)ccc12 | -9% | -2% | -18% | 22µM*
O=C1C(SCCO)=C(SCCO)C(=O)c2ccccc21 | 10µM* | -12% | 16µM* | 5.6µM*
Cc1ccccc1N1C(=O)CC2(CCCC2)CC1=O | 1% | -5% | 19% | 11%
Cc1ccc(C)c(NS(=O)(=O)c2cc(C(=O)Nc3ccccc3-c3ccccc3)ccc2C)c1 | 16% | -12% | 47% | -12%
CC1(C)S[C@@H]2[C@H](NC(=O)[C@@H](N)c3ccccc3)C(=O)N2[C@H]1C(=O)O[C@H]1OC(=O)c2ccccc21 | . | 13%[21.4 µM] | . | -7%
CCCCCC[N+](C)(C)CCSSCC[N+](C)(C)CCCCCC | -20% | 0% | 186% | 8.9µM*
COc1ccccc1NC(=O)C1=C(C)Nc2nc(SCc3ccccc3C)nn2C1CC(C)C (configuration not stated) | 0% | -12% | 11% | 36%
O=C(CCC(=O)N1CCCc2ccccc21)N1CCN(S(=O)(=O)c2ccccc2)CC1 | 13%[57.1 µM] | -3% | 13%[57.1 µM] | -1%
CCCCN(C)CCNC(=O)c1cc2cc3ccc(OC)cc3nc2o1 | 606% | ? | 45µM* | -3%
COc1cc(/C=C2/C(=O)NN(c3ccc(F)cc3)C2=O)cc(Cl)c1O | ? | -5% | ? | ?
CCOC(=O)c1cc2c(=O)n3cccc(C)c3nc2n(Cc2ccco2)c1=NC(=O)c1ccc(C)cc1 | -6% | . | -11% | 1%
O=C(O)/C=C/c1ccccc1 | . | -11% | . | 10%
SMILES | TrxR1 substrate | KAT2A inh | TrxR1 inh | VDR inhibitor
N#C/C(=C\c1cccc([N+](=O)[O-])c1)C(=O)NCc1cccnc1 | -1% | -6% | ? | ?
CCOc1ccc(/C=C2\CCC(C3CCCC3)C2=O)cc1 (configuration not stated) | 2% | 1% | 7% | 2%
CC(=O)N(c1ccc(Cl)cc1)c1cn(C(C)=O)c2ccccc12 | 2% | -10% | 15% | 19%
CCOC(=O)c1c(C)n(C)c2ccc(O)c(CN3CCN(C)CC3)c12 | 6% | -11% | -3% | -5%
Cc1cc(N(C)C)c(C)cc1/C=C/c1ccnc2ccccc12 | -3% | . | 9% | .
COc1ccc(CCn2nnnc2C2(c3ccc(C)cc3)CC2)cc1 | -2%[57.1 µM] | -18% | -2%[57.1 µM] | -26%
Cn1nc(-c2ccccn2)nc2c(=O)n(C)c(=O)nc1-2 | 35µM* | -5% | ? | 10%
C[N+]12CCCC[C@@H]1CCC(=C(c1cccs1)c1cccs1)C2 (some centres not stated) | . | 6% | . | -6%
Cc1ccc(-c2nc(=Nc3ccccc3)sn2-c2ccccc2)cc1 | -5% | . | -3% | -4%
CCOC(=O)C1=C(N)N(c2ccccc2)C(=O)C1 | -2%[57.1 µM] | 93% | 20%[57.1 µM] | 25µM*
CN(c1ccc(Cl)cc1)c1cc(=O)n(C)c2ccccc12 | -13% | -1% | -10% | -3%
CC(=O)C[C@H]1c2cc(F)cc(F)c2S(=O)(=O)N1C1CCN(Cc2ccccc2)CC1 | 2% | . | 2% | .
Cc1ccc(C[C@H](C(=O)O)N2C(=O)c3ccc(C(=O)O)cc3C2=O)c(C)c1 | . | -10% | . | .
CCc1ccc(CN2CCc3nc(Nc4ccccc4)ncc3C2)cc1 | 4%[57.1 µM] | -9% | 11%[57.1 µM] | 2%
Cc1ccccc1-c1cc(N2CCNCC2)ncn1 | . | ? | . | 45µM*
Cc1ccc(Cn2c3ccccc3c3cnn(CC(=O)N4CCCCCC4)c(=O)c32)cc1 | 6% | -6% | 14% | -11%
COC(=O)C1=NN(C(=O)c2ccc(Cl)cc2)C(O)(c2ccccc2)C1 (configuration not stated) | 4% | 1.4µM* | -10% | -3%
Cc1cc(C(=O)COC(=O)c2cccnc2Cl)c(C)n1CC1CCCO1 (configuration not stated) | 3% | -2% | 10% | 89µM*
CC[C@@]12CCCN3CCc4c(n(c5ccccc45)[C@](O)(C(=O)OC)C1)[C@H]32 | . | 13µM*! | . | 0%
CCc1ccc2ncc(S(=O)(=O)c3ccc(Cl)cc3)c(N3CCN(CC)CC3)c2c1 | -5% | 0% | -2% | -13%
O=C(O)c1ccccc1Nc1cc(Cl)c2nonc2c1[N+](=O)[O-] | -14% | -14% | 1.6µM* | 35µM*
NCC(=O)N[C@@H](CCCN=C(N)N)C(=O)NCC(=O)N[C@@H](CC(=O)O)C(=O)N[C@@H](CC(N)=O)C(=O)N1CC[C@@H](C(=O)O)C1 | . | 3% | . | -2%
COC(=O)C1C(=O)N2CCCSC2=C(C#N)C1c1cccs1 (configuration not stated) | -10% | -6% | 7% | -6%
COc1cc(-c2ccc(-[n+]3nc(-c4ccccc4)nn3-c3ccc([N+](=O)[O-])cc3)c(OC)c2)ccc1-[n+]1nc(-c2ccccc2)nn1-c1ccc([N+](=O)[O-])cc1 | . | -9% | . | 1%
CNc1ccc(Br)cc(C(=O)/C=C/c2cc(OC)ccc2OC)c1=O | 6% | ? | 35µM* | ?
CCOc1ccc(NC(=O)CSc2ccc(-c3ccco3)nn2)cc1 | 4% | -13% | ? | 4%
COc1ccc(-c2nnc(C)c3nocc23)cc1 | -6% | -5% | 20µM* | 7%
Cc1ccc(/C=C/C(=O)OCC(=O)NC(C)c2ccccc2)o1 (configuration not stated) | -8% | -9% | 50µM* | -12%
CC(=O)N/C(=C/c1ccccc1)c1sc2ccccc2[n+]1CCCCI | -5% | . | 45µM* | .
